Results taken from PubChem BioAssay (EPA / NIEHS).
The source made the active and inactive calls. The calls were made as follows: active = hit-call score of the fitted dose curve at least 0.9, where 1 is the maximum; inactive = score below 0.9.

How the values were obtained:
[1] = ATG_GLI_CIS: Attagene CIS-FACTORIAL HepG2 Assay for human Zinc Finger Protein GLI1 (AID 2282945); details: HepG2, Attagene cis-factorial reporter mRNA, GLI element; actives raise or lower the signal
In short: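 Bidirectional curve fits relative to DMSO, using reporter mRNA levels from RT-PCR plus capillary electrophoresis. Cells were HepG2 transiently carrying cis-regulated reporter constructs, harvested 24 h after dosing.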

[2] = ATG_ISRE_CIS: Attagene CIS-FACTORIAL HepG2 Assay for human Interferon Regulatory Factor 1 (IRF1) binding to an Interferon-Stimulated Response Element (ISRE) (AID 2282948); details: HepG2 ISRE cis-reporter (Attagene), mRNA transcription readout; actives raise or lower the signal
In short: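 Endogenous transcription factor activity read as reporter transcript abundance via RT-PCR and capillary electrophoresis. HepG2 cells transiently transfected, 24 h chemical exposure. Gain or loss fitted against DMSO baseline.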

[3] = ATG_M_32_CIS: Attagene CIS-FACTORIAL HepG2 Assay for M32 Transcription Factor (Internal Marker) (AID 2282949); details: HepG2 Attagene cis-factorial M32 reporter, mRNA; actives raise or lower the signal;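 also: background control marker of the multiplexed CIS panel rather than a real target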
In short: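 HepG2 transfectants (cis-regulated reporter transcription units) dosed 24 h. Reporter mRNA by RT-PCR plus CE, analysed as gain or loss relative to DMSO.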

[4] = ATG_M_06_CIS: Attagene CIS-FACTORIAL HepG2 Assay for M06 Transcription Factor (Internal Marker) (AID 2282950); details: HepG2 Attagene CIS-FACTORIAL M06 internal marker reporter; actives raise or lower the signal
In short: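 HepG2 cells transiently transfected with cis-regulated multiple reporter transcription units were exposed to chemical for 24 h; reporter mRNA was quantified by RT-PCR, 6-FAM primer labelling, HpaI digestion and capillary electrophoresis, fitted bidirectionally against DMSO.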

[5] = biological target: Hypoxia-inducible factor 1-alpha (Homo sapiens) (UniProt Q16665); assay: ATG_HIF1a_CIS: Attagene CIS-FACTORIAL HepG2 Assay for human Hypoxia Inducible Factor 1 (HIF1A) (AID 2282951); details: HepG2 Attagene cis-factorial HIF1a reporter transcription; actives raise or lower the signal
In short: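 HepG2 cells transiently transfected with multiple cis-regulated reporter transcription units measure endogenous transcription factor activity. After 24 h exposure, reporter mRNA is quantified by RT-PCR with 6-FAM labelling, HpaI digestion and capillary electrophoresis. Bidirectional fitting against DMSO.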

[6] = biological target: Hepatocyte nuclear factor 6 (Homo sapiens) (UniProt Q9UBC0); assay: ATG_HNF6_CIS: Attagene CIS-FACTORIAL HepG2 Assay for human Hepatocyte Nuclear Factor 6 (HNF6) (AID 2282952); details: HepG2 Attagene cis-factorial HNF6 reporter transcription; actives raise or lower the signal
In short: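 Activity values derive from bidirectional fitting against DMSO of reporter mRNA levels, measured by capillary electrophoresis of labelled RT-PCR products from HepG2 cells exposed 24 h.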

[7] = biological target: Heat shock factor protein 1 (Homo sapiens) (UniProt Q00613); assay: ATG_HSE_CIS: Attagene CIS-FACTORIAL HepG2 Assay for human Heat Shock Transcription Factor 1 (HSE) (AID 2282953); details: HepG2 HSE cis-reporter, Attagene RNA transcription; actives raise or lower the signal
In short: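 HepG2 cells transiently transfected with multiple reporter transcription units under cis-regulatory promoter control, measuring endogenous transcription factor activity. After 24 h chemical exposure, reporter mRNA quantified by RT-PCR, fluorescent labelling, HpaI digestion and capillary electrophoresis; bidirectional fit versus DMSO.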

[8] = ATG_MRE_CIS: Attagene CIS-FACTORIAL HepG2 Assay for human Metal Responsive Element (MRE) (AID 2282954); details: HepG2 MRE cis-reporter transcription, Attagene multiplex; actives raise or lower the signal
In short: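 Endogenous MRE-dependent transcription read as reporter mRNA in transiently transfected human HepG2 cells at 24 h. RNA reverse-transcribed, PCR-amplified, labelled and resolved by capillary electrophoresis; gain or loss relative to DMSO.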

[9] = biological target: Paired box protein Pax-6 (Homo sapiens) (UniProt P26367); assay: ATG_Pax6_CIS: Attagene CIS-FACTORIAL HepG2 Assay for human Paired Box 6 (PAX6) (AID 2282956); details: HepG2 CIS-FACTORIAL PAX6 reporter transcription, RNA readout; actives raise or lower the signal
In short: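 Read-out is reporter transcript level, measured by RT-PCR with fluorescent primer extension and capillary electrophoresis after 24 h dosing of transfected HepG2 cells. Activity in either direction fitted relative to DMSO control.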

[10] = ATG_PXRE_CIS: Attagene CIS-FACTORIAL HepG2 Assay for human Pregnane X Receptor Element (PXRE) (AID 2282957); details: HepG2 Attagene CIS-FACTORIAL PXRE reporter, mRNA; actives raise or lower the signal
In short: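 Fluorescent capillary electrophoresis of amplified reporter cDNA gave the signal, collected 24 h after dosing HepG2 cells that held transfected cis-element reporter constructs.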

[11] = ATG_PPRE_CIS: Attagene CIS-FACTORIAL HepG2 Assay for human Peroxisome Proliferator-activated Response Element (PPRE) (AID 2282958); details: HepG2 PPRE cis-element reporter, Attagene transcription factor profiling; actives raise or lower the signal
In short: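 HepG2 cells are transiently transfected with multiplexed cis-promoter reporter units to report endogenous PPAR activity. After 24 h dosing, reporter mRNA is read by RT-PCR and capillary electrophoresis. Fitting is bidirectional against DMSO.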

[12] = ATG_Sox_CIS: Attagene CIS-FACTORIAL HepG2 Assay for human SRY-box transcription factor (SOX) (AID 2282960); details: HepG2 Attagene cis-factorial SOX reporter, mRNA; actives raise or lower the signal
In short: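 HepG2 cells transiently transfected with multiple cis-regulated reporter units, then dosed for 24 h. Reporter mRNA quantified by RT-PCR, fluorescent labelling, HpaI digestion and capillary electrophoresis; bidirectional fit versus DMSO.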

[13] = biological target: Transcription factor Sp1 (Homo sapiens) (UniProt P08047); assay: ATG_Sp1_CIS: Attagene CIS-FACTORIAL HepG2 Assay for human Specificity Protein 1 (Sp1) (AID 2282961); details: HepG2 Sp1 cis-reporter transcription, actives raise or lower the signal
In short: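 HepG2 cells transiently transfected with multiplexed cis-regulated reporter constructs, chemical exposure 24 h. Reporter mRNA quantified by RT-PCR with capillary electrophoresis; bidirectional fit relative to DMSO.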

[14] = ATG_SREBP_CIS: Attagene CIS-FACTORIAL HepG2 Assay for human Sterol Regulatory Element Binding (SREBP) (AID 2282962); details: HepG2 Attagene cis-factorial SREBP reporter, mRNA; actives raise or lower the signal
In short: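 Endogenous SREBP activity read as cis-element-driven reporter transcript in transiently transfected HepG2, 24 h post-dosing; quantified via RT-PCR plus capillary electrophoresis of fluorescent fragments. Gain or loss of signal fitted relative to DMSO baseline.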

[15] = biological target: Signal transducer and activator of transcription 3 (Homo sapiens) (UniProt P40763); assay: ATG_STAT3_CIS: Attagene CIS-FACTORIAL HepG2 Assay for human Signal Transducer and Activator of Transcription 3 (STAT3) (AID 2282963); details: HepG2, Attagene cis-factorial STAT3 reporter transcription; actives raise or lower the signal
In short: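 Readout is reporter transcript quantified by RT-PCR and capillary electrophoresis, with 6-FAM primer extension and HpaI digestion. Total RNA is taken 24 h after dosing transiently transfected HepG2 carrying cis-regulated reporter units. Bidirectional fit against DMSO.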

[16] = ATG_TA_CIS: Attagene CIS-FACTORIAL HepG2 Assay for human TA Basal Promoter (AID 2282964); details: HepG2 Attagene CIS-factorial TA basal promoter reporter; actives raise or lower the signal
In short: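 HepG2 cells transiently transfected with multiplexed cis-promoter reporter units, dosed 24 h. Reporter mRNA measured by RT-PCR, 6-FAM labelling, HpaI digestion and capillary electrophoresis; bidirectional fit versus DMSO baseline, serving as background control.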

[17] = ATG_RORE_CIS: Attagene CIS-FACTORIAL HepG2 Assay for human RAR-related Orphan Receptor Element (RORE) (AID 2282959); details: HepG2 Attagene cis-factorial RORE reporter, mRNA; actives raise or lower the signal
In short: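 HepG2 cells carrying transiently transfected cis-regulated reporter units; RORE-driven reporter mRNA quantified 24 h post-dosing by RT-PCR, 6-FAM primer extension, HpaI digestion and capillary electrophoresis. Bidirectional fit versus DMSO.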

[18] = ATG_PBREM_CIS: Attagene CIS-FACTORIAL HepG2 Assay for human Phenobarbital-responsive Enhancer Module (PBREM) (AID 2282955); details: HepG2 PBREM cis-reporter, Attagene multiplexed transcription; actives raise or lower the signal
In short: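 HepG2 cells transiently transfected with multiple cis-regulated reporter units measure endogenous transcription factor activity; 24 h compound exposure. Reporter mRNA quantified by RT-PCR, fluorescent labelling, HpaI digestion and capillary electrophoresis; bidirectional fit versus DMSO.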

Sequence of Hepatocyte nuclear factor 6 (Homo sapiens) (Q9UBC0 whole entry, looked up): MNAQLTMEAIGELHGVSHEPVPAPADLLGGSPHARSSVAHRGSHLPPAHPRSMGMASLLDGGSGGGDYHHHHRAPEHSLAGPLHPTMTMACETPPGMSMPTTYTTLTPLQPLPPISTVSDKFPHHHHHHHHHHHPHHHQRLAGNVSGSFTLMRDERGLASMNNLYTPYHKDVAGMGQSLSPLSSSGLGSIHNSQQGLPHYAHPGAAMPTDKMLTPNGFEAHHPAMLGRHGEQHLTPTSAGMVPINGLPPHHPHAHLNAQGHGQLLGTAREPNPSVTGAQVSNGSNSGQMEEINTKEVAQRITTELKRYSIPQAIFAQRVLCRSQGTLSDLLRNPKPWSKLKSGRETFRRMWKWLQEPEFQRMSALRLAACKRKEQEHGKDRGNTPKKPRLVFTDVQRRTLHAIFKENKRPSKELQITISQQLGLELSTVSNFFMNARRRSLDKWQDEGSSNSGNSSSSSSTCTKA
Sequence of Transcription factor Sp1 (Homo sapiens) (P08047 whole entry, looked up): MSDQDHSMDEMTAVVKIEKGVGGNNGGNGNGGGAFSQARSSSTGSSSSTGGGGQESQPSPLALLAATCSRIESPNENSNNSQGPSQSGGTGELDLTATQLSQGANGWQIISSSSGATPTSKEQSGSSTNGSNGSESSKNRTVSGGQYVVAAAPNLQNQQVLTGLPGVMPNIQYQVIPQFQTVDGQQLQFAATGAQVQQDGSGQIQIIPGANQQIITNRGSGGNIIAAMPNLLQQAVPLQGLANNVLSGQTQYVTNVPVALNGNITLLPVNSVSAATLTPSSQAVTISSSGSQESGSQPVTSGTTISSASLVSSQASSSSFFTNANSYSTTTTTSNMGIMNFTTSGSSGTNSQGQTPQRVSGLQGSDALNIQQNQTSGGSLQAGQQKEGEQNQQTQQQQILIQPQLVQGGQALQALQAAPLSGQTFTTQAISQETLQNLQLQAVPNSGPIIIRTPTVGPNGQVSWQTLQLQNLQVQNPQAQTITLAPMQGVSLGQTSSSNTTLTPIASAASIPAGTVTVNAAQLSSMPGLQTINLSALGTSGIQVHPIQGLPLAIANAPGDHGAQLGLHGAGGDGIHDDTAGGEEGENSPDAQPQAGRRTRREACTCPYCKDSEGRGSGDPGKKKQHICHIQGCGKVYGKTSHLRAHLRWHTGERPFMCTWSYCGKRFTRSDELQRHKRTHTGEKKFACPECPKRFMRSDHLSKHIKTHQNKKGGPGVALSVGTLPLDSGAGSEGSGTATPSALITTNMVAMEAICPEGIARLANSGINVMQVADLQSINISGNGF
Sequence of Hypoxia-inducible factor 1-alpha (Homo sapiens) (Q16665 whole entry, looked up): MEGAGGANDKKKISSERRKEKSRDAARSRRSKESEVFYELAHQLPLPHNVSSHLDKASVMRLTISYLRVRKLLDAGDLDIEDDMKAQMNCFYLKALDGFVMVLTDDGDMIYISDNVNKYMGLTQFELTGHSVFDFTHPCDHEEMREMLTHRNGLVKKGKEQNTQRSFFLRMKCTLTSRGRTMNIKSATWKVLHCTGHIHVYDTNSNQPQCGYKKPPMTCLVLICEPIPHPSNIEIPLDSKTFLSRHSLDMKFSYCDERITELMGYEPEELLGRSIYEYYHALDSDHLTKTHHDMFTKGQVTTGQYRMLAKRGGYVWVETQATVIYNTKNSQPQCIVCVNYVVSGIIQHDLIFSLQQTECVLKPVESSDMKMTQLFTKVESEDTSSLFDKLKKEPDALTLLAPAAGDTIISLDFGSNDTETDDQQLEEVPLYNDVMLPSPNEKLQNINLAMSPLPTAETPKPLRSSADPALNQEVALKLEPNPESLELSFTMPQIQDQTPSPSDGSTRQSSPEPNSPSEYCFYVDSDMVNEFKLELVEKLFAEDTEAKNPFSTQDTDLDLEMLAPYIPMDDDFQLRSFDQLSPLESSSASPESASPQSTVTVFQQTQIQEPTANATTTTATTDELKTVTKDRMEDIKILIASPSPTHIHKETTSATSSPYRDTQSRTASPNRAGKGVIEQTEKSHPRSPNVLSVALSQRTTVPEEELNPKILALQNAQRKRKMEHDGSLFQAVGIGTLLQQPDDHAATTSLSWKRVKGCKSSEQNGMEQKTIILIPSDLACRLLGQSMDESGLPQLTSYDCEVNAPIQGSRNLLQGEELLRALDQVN
Sequence of Heat shock factor protein 1 (Homo sapiens) (Q00613 whole entry, looked up): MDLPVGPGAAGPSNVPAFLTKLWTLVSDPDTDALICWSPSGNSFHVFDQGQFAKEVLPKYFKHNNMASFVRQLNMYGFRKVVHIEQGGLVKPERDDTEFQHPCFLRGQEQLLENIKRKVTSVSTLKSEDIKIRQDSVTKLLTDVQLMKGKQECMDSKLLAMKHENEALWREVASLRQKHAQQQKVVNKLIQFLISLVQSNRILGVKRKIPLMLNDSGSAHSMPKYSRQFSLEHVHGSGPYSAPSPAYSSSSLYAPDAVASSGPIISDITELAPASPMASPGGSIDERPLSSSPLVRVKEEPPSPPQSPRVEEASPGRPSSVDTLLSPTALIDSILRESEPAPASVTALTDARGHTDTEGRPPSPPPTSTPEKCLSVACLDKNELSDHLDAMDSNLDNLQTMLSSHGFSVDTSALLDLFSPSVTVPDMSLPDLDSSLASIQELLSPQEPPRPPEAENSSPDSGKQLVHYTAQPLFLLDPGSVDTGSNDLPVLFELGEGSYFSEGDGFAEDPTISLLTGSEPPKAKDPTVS
Sequence of Paired box protein Pax-6 (Homo sapiens) (P26367 whole entry, looked up): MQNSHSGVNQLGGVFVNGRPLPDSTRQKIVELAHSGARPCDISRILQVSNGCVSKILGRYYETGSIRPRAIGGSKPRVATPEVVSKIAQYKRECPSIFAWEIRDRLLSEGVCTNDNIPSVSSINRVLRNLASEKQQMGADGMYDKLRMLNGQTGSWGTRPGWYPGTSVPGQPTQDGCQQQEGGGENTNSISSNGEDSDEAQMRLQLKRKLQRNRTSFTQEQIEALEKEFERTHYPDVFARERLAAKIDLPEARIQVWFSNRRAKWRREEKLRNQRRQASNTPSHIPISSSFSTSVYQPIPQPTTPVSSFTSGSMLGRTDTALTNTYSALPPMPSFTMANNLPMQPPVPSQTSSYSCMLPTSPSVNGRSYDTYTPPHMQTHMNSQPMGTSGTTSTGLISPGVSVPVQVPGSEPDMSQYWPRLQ
Sequence of Signal transducer and activator of transcription 3 (Homo sapiens) (P40763 whole entry, looked up): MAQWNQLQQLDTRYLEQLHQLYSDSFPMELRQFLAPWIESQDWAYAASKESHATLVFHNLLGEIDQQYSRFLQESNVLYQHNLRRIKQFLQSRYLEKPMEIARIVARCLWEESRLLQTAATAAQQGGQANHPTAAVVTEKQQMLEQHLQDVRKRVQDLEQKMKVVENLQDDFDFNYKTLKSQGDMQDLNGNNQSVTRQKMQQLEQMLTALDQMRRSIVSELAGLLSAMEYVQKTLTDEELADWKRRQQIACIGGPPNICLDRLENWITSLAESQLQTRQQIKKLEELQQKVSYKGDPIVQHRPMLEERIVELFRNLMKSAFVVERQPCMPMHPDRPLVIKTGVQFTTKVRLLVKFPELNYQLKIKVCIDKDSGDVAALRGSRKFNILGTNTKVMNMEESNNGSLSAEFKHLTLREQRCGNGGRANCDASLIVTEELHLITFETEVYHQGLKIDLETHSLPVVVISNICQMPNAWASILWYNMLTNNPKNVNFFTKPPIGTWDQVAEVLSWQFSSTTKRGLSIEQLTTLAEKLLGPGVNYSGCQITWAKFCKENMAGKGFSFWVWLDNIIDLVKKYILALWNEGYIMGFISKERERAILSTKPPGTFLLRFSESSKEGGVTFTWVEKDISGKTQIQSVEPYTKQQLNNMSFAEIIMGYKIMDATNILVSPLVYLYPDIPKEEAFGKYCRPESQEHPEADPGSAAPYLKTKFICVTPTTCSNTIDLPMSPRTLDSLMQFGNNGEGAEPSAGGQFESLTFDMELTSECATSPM

O=C(O)c1cccc(Cl)n1
outcome [1]: inactive | outcome [2]: inactive | outcome [3]: inactive | outcome [4]: inactive | outcome [5]: inactive | outcome [6]: inactive | outcome [7]: inactive | outcome [8]: inactive | outcome [9]: inactive | outcome [10]: inactive | outcome [11]: inactive | outcome [12]: inactive | outcome [13]: inactive | outcome [14]: inactive | outcome [15]: inactive | outcome [16]: inactive

CCCCCCCCOC(C)=O
outcome [1]: inactive | outcome [2]: inactive | outcome [3]: inactive | outcome [4]: inactive | outcome [5]: inactive | outcome [6]: inactive | outcome [7]: inactive | outcome [8]: inactive | AC50 [10]: 73.1 µM (active) | outcome [11]: inactive | outcome [17]: inactive | outcome [13]: inactive | outcome [14]: inactive | outcome [15]: inactive | outcome [16]: inactive

CC(C)CCCC(C)(C)O
outcome [1]: inactive | outcome [2]: inactive | outcome [3]: inactive | outcome [4]: inactive | outcome [5]: inactive | outcome [6]: inactive | outcome [8]: inactive | outcome [18]: inactive | outcome [9]: inactive | outcome [10]: inactive | outcome [11]: inactive | outcome [17]: inactive | outcome [12]: inactive | outcome [13]: inactive | outcome [14]: inactive | outcome [15]: inactive | outcome [16]: inactive

C=CCCCCCCCCC(=O)OCC
outcome [1]: inactive | outcome [2]: inactive | outcome [3]: inactive | outcome [4]: inactive | outcome [5]: inactive | outcome [6]: inactive | outcome [7]: inactive | outcome [8]: inactive | outcome [18]: inactive | outcome [10]: inactive | outcome [11]: inactive | outcome [17]: inactive | outcome [12]: inactive | outcome [13]: inactive | outcome [14]: inactive | outcome [15]: inactive | outcome [16]: inactive

CC(O)CNCC(C)O (stereo unspecified)
outcome [1]: inactive | outcome [2]: inactive | outcome [3]: inactive | outcome [4]: inactive | outcome [6]: inactive | outcome [7]: inactive | outcome [8]: inactive | outcome [18]: inactive | outcome [9]: inactive | outcome [10]: inactive | outcome [11]: inactive | outcome [17]: inactive | outcome [12]: inactive | outcome [13]: inactive | outcome [14]: inactive | outcome [15]: inactive

C=C(C)C(=O)OCCN(C)C
outcome [1]: inactive | outcome [2]: inactive | outcome [3]: inactive | outcome [4]: inactive | outcome [5]: inactive | outcome [6]: inactive | outcome [7]: inactive | outcome [8]: inactive | outcome [18]: inactive | outcome [10]: inactive | outcome [11]: inactive | outcome [17]: inactive | outcome [12]: inactive | outcome [13]: inactive | outcome [14]: inactive | outcome [15]: inactive | outcome [16]: inactive

OC[C@@H](O)[C@H](O)[C@@H](O)[C@@H](O)CO
outcome [1]: inactive | outcome [2]: inactive | outcome [3]: inactive | outcome [4]: inactive | outcome [5]: inactive | outcome [7]: inactive | outcome [8]: inactive | outcome [9]: inactive | AC50 [10]: 37.2 µM (active) | outcome [17]: inactive | outcome [12]: inactive | outcome [13]: inactive | outcome [14]: inactive | outcome [15]: inactive | outcome [16]: inactive

CCCCCCC(O)CCOC(C)=O (stereo unspecified)
outcome [1]: inactive | outcome [2]: inactive | outcome [3]: inactive | outcome [4]: inactive | outcome [5]: inactive | outcome [7]: inactive | outcome [8]: inactive | outcome [9]: inactive | AC50 [10]: 18.6 µM (active) | outcome [11]: inactive | outcome [17]: inactive | outcome [12]: inactive | outcome [13]: inactive | outcome [14]: inactive | outcome [15]: inactive | outcome [16]: inactive

CCOC(=O)C=Cc1ccccc1
outcome [1]: inactive | outcome [2]: inactive | outcome [3]: inactive | outcome [4]: inactive | outcome [5]: inactive | outcome [6]: inactive | outcome [8]: inactive | outcome [18]: inactive | outcome [9]: inactive | AC50 [10]: 27.8 µM (active) | outcome [11]: inactive | outcome [13]: inactive | outcome [14]: inactive | outcome [15]: inactive | outcome [16]: inactive

CCCCCCCOC(C)=O
outcome [1]: inactive | outcome [2]: inactive | outcome [3]: inactive | outcome [4]: inactive | outcome [5]: inactive | outcome [6]: inactive | outcome [7]: inactive | outcome [8]: inactive | AC50 [10]: 31 µM (active) | outcome [11]: inactive | outcome [12]: inactive | outcome [13]: inactive | outcome [14]: inactive | outcome [15]: inactive | outcome [16]: inactive

ClCCOCCOCCCl
outcome [1]: inactive | outcome [2]: inactive | outcome [3]: inactive | outcome [4]: inactive | outcome [5]: inactive | outcome [6]: inactive | outcome [7]: inactive | outcome [8]: inactive | outcome [9]: inactive | outcome [10]: inactive | outcome [11]: inactive | outcome [17]: inactive | outcome [12]: inactive | outcome [13]: inactive | outcome [14]: inactive | outcome [15]: inactive | outcome [16]: inactive

CC1=CCC(C(C)(C)O)CC1 (stereo unspecified)
outcome [1]: inactive | outcome [2]: inactive | outcome [3]: inactive | outcome [4]: inactive | outcome [5]: inactive | outcome [7]: inactive | outcome [8]: inactive | outcome [9]: inactive | outcome [10]: inactive | outcome [11]: inactive | outcome [12]: inactive | outcome [13]: inactive | outcome [14]: inactive | outcome [15]: inactive | outcome [16]: inactive
